Source: PubChem BioAssay AID1981 (Southern Research Specialized Biocontainment Screening …, 2009)
Hit rate of the full screen: of about 2,200 compounds, about 480 (22%) were called active. How the calls were made is not given here. Only a sample is shown. Results with a measured potency or affinity are listed apart.

test: S. Typhimurium GFP fluorescence dose response in modified counterscreen for PhoP regulon inhibitor project (AID 1981); settings: 4 h; series mostly up to 150 µM

SMILES | outcome
O=C(COC(=O)c1cn(-c2ccccc2)nc1-c1ccccc1)c1cccc([N+](=O)[O-])c1 | inactive
O=C(NCc1ccccn1)c1cn(-c2ccccc2)nc1-c1ccc(Cl)cc1 | inactive
O=C(OCc1ccccc1)c1cn(-c2ccccc2)nc1-c1ccncc1 | inactive
CCc1ccc(C(c2c(C)nn(-c3ccccc3)c2N)c2c(C)nn(-c3ccccc3)c2N)cc1 | inactive
O=C(c1ccc(F)cc1)C(CN1CCOCC1)c1ccccc1 (stereo unspecified) | inactive
O=C(NCc1ccccn1)Nc1cccc(Cl)c1 | inactive
COCCNCCOc1ccccc1-c1ccccc1 | inactive
COc1cc(OC)c(NC(=O)Nc2ccc(OC)c(OC)c2)cc1Cl | inactive
Cc1ccc2cc(CN(CCO)Cc3nnnn3Cc3ccc(F)cc3)c(=O)[nH]c2c1 | inactive
CCOC(=O)C(NS(=O)(=O)c1ccccc1)(C(F)(F)F)P(=O)(OCC(C)C)OCC(C)C (stereo unspecified) | inactive
Cc1cc2cc(CNS(=O)(=O)c3ccc4ccccc4c3)ccc2n1C | inactive
O=C(c1ccccc1)c1coc2ccc(O)c(Cl)c12 | inactive
CC(C)CNC(=O)c1ccc(COc2ccc(Cl)cc2Cl)o1 | inactive
C#CCOc1ccc(Cl)cc1/C=N/O | inactive
Cc1ccc(SC(c2ccc(C)cc2)C(Cn2cncn2)C(=O)c2ccccc2)cc1 (stereo unspecified) | inactive
Cc1cccc(NC(=S)NC(NC(=O)c2ccco2)C(Cl)(Cl)Cl)c1 (stereo unspecified) | inactive
CCOC(=O)C1=C(C)N=c2s/c(=C\c3ccncc3)c(=O)n2C1c1ccc2c(c1)OCO2 (stereo unspecified) | inactive
CCOc1ccc(S(=O)(=O)NNC(=S)Nc2ccc(Br)cc2)cc1 | inactive
CCOC(=O)c1c(NC(=O)COc2ncnc3ccccc23)sc(C)c1CC | inactive
O=C1C(Nc2ccccc2)=C/C(=N/S(=O)(=O)c2cccs2)c2ccccc21 | inactive
Cc1cc(C)c2cc(CN(Cc3cccnc3)C(=O)c3ccc(F)cc3)c(Cl)nc2c1 | inactive
COc1ccc(C(C)=O)c2c(O)cccc12 | inactive
CN(C)CCNC(=O)c1ccc(COCC(F)(F)F)cc1 | inactive

SMILES | outcome
CCN(CC)CCNC(=O)c1cn(CC)c2cc(N3CCN(C(=O)c4ccco4)CC3)c(F)cc2c1=O | inactive
COc1ccc(S(=O)(=O)N2CCN(C(=O)c3c(C)nn(-c4ccccc4)c3Cl)CC2)cc1 | inactive
Cn1c(-c2ccc3c(c2)OCO3)cnc1NCc1cccc(Cl)c1 | inactive
O=C(NCCN1CCOCC1)c1ccc2ccccc2c1 | inactive
O=C(Cc1ccccc1)NCc1ccc(F)cc1 | inactive
Fc1ccccc1CCNCc1cccc(Cl)c1Cl | inactive
c1coc(CNc2c3c(nc4ncnn24)CCCC3)c1 | inactive
O=S(=O)(Nc1ccc2c(c1)nc1n2CCN(Cc2ccccc2)C1)c1ccc(F)cc1 | inactive
CCn1c(SCC(=O)Nc2ccc3c(c2)oc2ccccc23)nnc1-c1ccc(N)cc1 | inactive
CC1(C)CC(=O)C2=C(C1)N(c1ccc(F)cc1)C(N)=C(C#N)C2c1cccs1 (stereo unspecified) | inactive
O=C(Oc1ccc(N(Cc2cccs2)C2=NS(=O)(=O)c3ccccc32)cc1)c1ccc(Cl)cc1 | inactive
O=C(NCCNc1ccc([N+](=O)[O-])cc1C(F)(F)F)c1ccccc1F | inactive
O=C(Nc1cnc2ccccc2c1)N1CCOCC1 | inactive
CCOC(=O)N1CCN(S(=O)(=O)c2ccc(C(=O)NNc3nc4c(C)cc(C)cc4s3)cc2)CC1 | inactive
O=C(c1ccco1)c1cn(CC(=O)N2CCCc3ccccc32)c2ccccc12 | inactive
O=c1cc(O)nc(SCc2ccccc2Cl)[nH]1 | inactive
Cc1cc(C(=O)N2CCN(C/C=C/c3ccccc3)CC2)no1 | inactive
Cc1[nH]c2ccccc2c1C(c1ccncc1)N1CCN(c2ccc(F)cc2)CC1 (stereo unspecified) | inactive
Cn1cc(-c2nnnn2-c2cccc(C(F)(F)F)c2)c(C(F)(F)F)n1 | inactive
COC(=O)CSc1nc(SCc2ccccc2Cl)nc2c1CCCC2 | inactive
c1ccc(-c2cc(CSc3nc4ccccc4[nH]3)on2)cc1 | inactive
N#Cc1nc(Cc2cccc3ccccc23)oc1NCCCN1CCOCC1 | inactive
Cc1nc2cc(NC(=O)N3CCN(c4ccccn4)CC3)ccc2o1 | inactive

SMILES | outcome
Oc1ccc(C2NCc3ccccc3-n3cccc32)cc1Cl (stereo unspecified) | inactive
CC(=O)c1sc(NC(=O)COc2ccc([N+](=O)[O-])cc2)nc1C | inactive
CCn1c(SCc2ccc(F)cc2)nc2ccccc2c1=O | inactive
CCCCCc1ccc(OCCC[n+]2ccccc2)c(CCCCC)c1 | inactive
O=C(CSC1CCCCC1)Nc1ccccc1Br | inactive
COc1ccc(NC(C)C(=O)Nc2ccc(C(C)(C)C)cc2)cc1Cl (stereo unspecified) | inactive
Cc1cccc(-n2c(O)c(C=NCc3cccnc3)c(=O)[nH]c2=O)c1C | inactive
Cc1ccc(C(C[N+](=O)[O-])c2c(C)cc3ccccn23)cc1 (stereo unspecified) | inactive
O=C(O)CCS(=O)(=O)c1ccc(-c2ccccc2)cc1 | inactive
CNC(=O)CSc1nnc(-c2cccnc2)n1CCc1ccccc1 | inactive
Cc1ccc(-c2nc3ccccc3[nH]2)cc1NC(=S)NC(=O)c1ccccc1Br | inactive
Cc1ccc(OCc2nnc(SCC(=O)Nc3ccc4c(c3)OCO4)n2C)cc1 | inactive
CCOc1ccc(/C(O)=C2\C(=O)C(=O)N(CCN(C)C)C2c2cccc(OC)c2OC)cc1Cl (stereo unspecified) | inactive
O=C(Cc1cccs1)Nc1cccc(-c2nc3cc4ccccc4cc3[nH]2)c1 | inactive
COc1ccc(Cl)cc1-c1nc(SCC(N)=O)n[nH]1 | inactive
O=C(OCC#CCSc1nnc(-c2cccc3ccccc23)o1)c1ccco1 | inactive
COc1ccc(Nc2nc(-c3c[nH]c4ccccc34)cs2)cc1 | inactive
CCc1ccccc1NC(=O)c1nnn(CC(=O)Nc2cccc(C)c2C)c1N | inactive
CCc1ccc2[nH]c(=O)c(CN(Cc3ccccc3)C(=O)Nc3ccccc3OC)cc2c1 | inactive
COc1ccccc1N1CCN(C(=O)c2cccc3c(=O)c(C)c(-c4ccccc4)oc23)CC1 | inactive
COc1ccccc1NC(=S)NC(=O)C(C)(C)C | inactive
COC(=O)c1ccc(C)c(NC(=O)CN(c2cc(OC)ccc2OC)S(C)(=O)=O)c1 | inactive
N#CC1(C#N)COC23CCCCC2C1(C#N)C(=N)O3 (stereo unspecified) | inactive

SMILES | outcome
COc1ccc(OC)c(-c2cc(C(=O)Nc3c(C)nn(Cc4ccccc4)c3C)no2)c1 | inactive
Cc1nc2ccccc2n1CC(=O)NCc1ccccc1 | inactive
CCN1CCN(C(=O)c2ccc3c(=O)n(Cc4ccccc4OC)c(=S)[nH]c3c2)CC1 | inactive
CC(C)Cc1nc2ccc(N)cc2[nH]1 | inactive
Cc1[nH]c2ccccc2c1C(=O)COC(=O)c1ccc([N+](=O)[O-])s1 | inactive
Cc1ccc(NC(=O)CSc2nnc(C3CCCCC3)n2N)cc1F | inactive
O=C(c1cccnc1Nc1ccc2c(c1)CCC2)N1CCOCC1 | inactive
O=C(Nc1cccn(Cc2c(Cl)cccc2Cl)c1=O)c1ccccc1Cl | inactive
CCCn1c(N)c(C(=O)COC(=O)c2c(C)noc2C)c(=O)n(C)c1=O | inactive
CCOC(=O)C1=CSC2=NS(=O)(=O)CCN12 | inactive
O=C(CCN1C(=O)COc2ccccc21)NCCN1CCOCC1 | inactive
C#CCn1c(=NC(=O)c2cc(Cl)sc2Cl)sc2cc(S(N)(=O)=O)ccc21 | inactive
CCN(CC)S(=O)(=O)c1ccc(C(=O)N2CCN=C2SCc2cccnc2)cc1 | inactive
Cc1ccc(Nc2cc(C)c3c(O)cccc3n2)cc1C | inactive
Cc1cc(Nc2ccccc2)nc2cc(O)ccc12 | inactive
Cc1cc(O)ccc1Nc1nc2ccccc2nc1Nc1ccc(O)cc1C | inactive
Cc1ccc(Nc2cc(C)c3ccc(O)cc3n2)cc1C | inactive
c1ccc(-n2cnc3cc(NCc4ccccn4)ccc32)cc1 | inactive
CCOC(=O)c1[nH]c2ccccc2c1NC(=O)C(C)(C)C | inactive
Cn1cc(C(CC(=O)O)C(=O)O)c2ccccc21 (stereo unspecified) | inactive
CCOc1ccc(-n2c(SCc3nc(-c4ccc(C)cc4)no3)nnc2-c2ccncc2)cc1 | inactive
c1cncc(-c2nc(N3CCOCC3)c3ccccc3n2)c1 | inactive
O=c1[nH]c2cc3c(cc2cc1CN(CCc1ccccc1)Cc1nnnn1CC1CCCO1)OCO3 (stereo unspecified) | inactive

SMILES | outcome
CCn1c(=O)c(=O)[nH]c2cc(C(=O)NCC3CCCCC3)ccc21 | inactive
CCOC(=O)CNS(=O)(=O)c1c(C)noc1C | inactive
CC1=CC2=NC(=O)/C(=C\c3cc(C)n(-c4ccc(F)cc4)c3C)C(=N)N2O1 | inactive
Cc1ccc(C(=O)CSC2=C(C#N)C(c3ccco3)CC(=O)N2)c(C)c1 (stereo unspecified) | inactive
COCCNC(=S)N(Cc1cccnc1)Cc1ccc(OC)c(OC)c1 | inactive
COc1ccc(NC(=O)ON=C2c3ccccc3-c3ccccc32)cc1 | inactive
COC(=O)c1cc(C#N)c(Oc2ccccc2OC)nc1C | inactive
O=C(Cn1nc(C(F)(F)F)c2c1CCCCC2)N1CCOCC1 | inactive
Cc1ccc2occ(/C=N/O)c(=O)c2c1 | inactive
C#CCOc1ccc(/C=C2\SC(=S)N(Cc3cccnc3)C2=O)cc1 | inactive
c1ccc2oc(SCc3cn4ccccc4n3)nc2c1 | inactive
Cc1cc(NC(=O)c2ccco2)ccc1-n1cnnn1 | inactive
CCOc1ccccc1Nc1nc2ccccc2n2cnnc12 | inactive
CCn1c(=O)c2c(O)cc(=O)oc2c2ccccc21 | inactive
Cc1nc([N+](=O)[O-])c(Br)n1CC(=O)c1ccccc1 | inactive
C=CCNc1ncnc2ccc(Br)cc12 | inactive
O=c1c2c(-c3ccccc3)csc2nc2c3ccccc3c(NCCN3CCOCC3)nn12 | inactive
COc1ccc(NC(=O)CSc2nnc(-c3cccs3)n2Cc2ccco2)cc1OC | inactive
CCSc1nc(C2CC2)cc(-c2cccs2)c1C#N | inactive
